The results in this text go back to PubChem BioAssay (NCATS).

Results filed as inconclusive are left out. A number with no mark means an inactive call. The source made the active and inactive calls. Calls come from the whole dose curve; as a rule, active = well fitted cell-killing curve with a large enough effect; inconclusive = small, poorly fitted or top-dose-only effect; inactive = flat fitted curve, though single readings scatter.
% is set by controls: 0 for no effect and ±100 for the full control effect; potency is the fitted concentration of half-maximal effect.

This test in a line: Cell Viability - LYMP2-016 (AID 984). Note: nearly all actives have a fitted effect of over 55% in size. To be noted: LYMP2-016 lymphoblastoid cell viability, qHTS; series mostly up to 92.2 µM; activity change, negative = cytotoxicity: at the top concentration. From the text: NIH Chemical Genomics Center [NCGC]
NIH Molecular Libraries Screening Centers Network [MLSCN]
National Institutes of Environmental Health Sciences [NIEHS]
National Toxicology Program [NTP]
We have developed a 1536-well cell-based assay for quantitative high throughput screening (qHTS) against a number of cell lines to determine in vitro cytotoxicity of small molecules. This particular assay uses a human lymphoblastoid cell line (LYMP2-016) purchased from Coriell Institute for Medical Research.
NCGC Assay Protocol Summary:
The CellTiter-Glo luminescent cell viability assay (Promega) is a homogeneous method to measure the number of viable cells in culture. The end point readout of this assay is based on quantitation of intracellular ATP, an indicator of metabolic activity, using the luciferase reaction. Luciferase catalyzes the oxidation of beetle Luciferin to oxyluciferin and light in the presence of ATP. The luminescent signal is proportional to amount of ATP present.
Using the CellTiter-Glo luminescent cell viability assay, the amount of cellular ATP was measured in the lymphoblastoid cell line with complete culture medium following compound treatment for 24 hours. The assay was performed in opaque white Kalypsys 1536-well plates. In the screen, tetraoctylammonium bromide was used as positive control. Library compounds were measured for their ability to cause acute toxicity in the cell line, as reflected by a decrease in intracellular ATP levels, in a concentration-dependent manner. […] AC50 values were determined from concentration-response data modeled with the standard Hill equation.
qHTS protocol for CellTiter Glo lymphoblastoid cellular assay
[Step] [Parameter] [Value] [Description]
1. Reagent; 5 uL; 2500 lymphoblastoid cells/well
2. Time; 5 hr; 37 C incubation
4. Controls; 23 nL; Tetraoctylammonium bromide 6.4pM to 92 uM
5. Time; 24 hr; 37 C incubation
6. Reagent; 5 uL; CellTiter Glo reagent
7. Time; 30 min; Room Temperature
8. Detection; Luminescence; Viewlux plate reader
Keywords: cell viability, cytotoxicity, lymphoblastoid cell line, luminescence, NTPHTS, NTPHTS_NCGC, NIEHS, DSSTox, MLSMR, MLSCN, NIH Roadmap, qHTS, NCGC
For `CCCCC(=O)Cl`, the “activity change, negative = cytotoxicity” value was -0.494%.

Take `Cc1cc(C)cc(OP(=O)(Oc2cc(C)cc(C)c2)Oc2cc(C)cc(C)c2)c1`: the “activity change, negative = cytotoxicity” value is -8.81%.

Regarding `O=[N+]([O-])c1cc(Cl)c(Cl)c(Cl)c1`, the “activity change, negative = cytotoxicity” value is -5.87%.

Take `O=[N+]([O-])c1ccccc1-c1ccccc1`: the “activity change, negative = cytotoxicity” value is -0.587%.

Take `Oc1cc(Cl)c(Cl)c(Cl)c1Cl`: the “activity change, negative = cytotoxicity” value is -18.5%.

For the compound `NC1CCC(CC2CCC(N)CC2)CC1` (stereo not given), the “activity change, negative = cytotoxicity” value was -12.6%.

With `CCC/C=N/O`, the “activity change, negative = cytotoxicity” value was -8.21%.

Consider `CC(C)[C@]12CC(=O)[C@H](C)[C@H]1C2`, for which the “activity change, negative = cytotoxicity” value was -5.53%.

As for `C=CC=O`, the “activity change, negative = cytotoxicity” value is 0.199%.

As to `OCCBr`, the “activity change, negative = cytotoxicity” value was -1.84%.

Regarding `ClCc1ccccn1`, the “activity change, negative = cytotoxicity” value is -1.61%.

`O=C(Cl)c1ccccc1F`: the “activity change, negative = cytotoxicity” value is -1.56%.

As for `C=C(Cl)CSC(=S)N(CC)CC`, the “activity change, negative = cytotoxicity” value was -24.7%.

For the compound `O=Cc1ccc2c(c1)OCO2`, the “activity change, negative = cytotoxicity” value is -3.46%.

`CN=C=O`: the “activity change, negative = cytotoxicity” value is -1.28%.

Take `Nc1ccc(Oc2ccc(N)cc2)cc1`: the “activity change, negative = cytotoxicity” value was 2.51%.

In the case of `CCC#N`, the “activity change, negative = cytotoxicity” value was -2.72%.

Take `CC(Cl)(Cl)Cl`: the “activity change, negative = cytotoxicity” value was -6.8%.

As for `[N-]=[N+]=[N-]`, the “activity change, negative = cytotoxicity” value is -1.26%.

On to `c1ccc(C2CO2)cc1` (stereo not given), for which the “activity change, negative = cytotoxicity” value is -5.19%.

Consider `Cc1ccc(N)cc1Cl`, for which the “activity change, negative = cytotoxicity” value was -9.73%.

As to `O=C(O)C(Br)Br`, the “activity change, negative = cytotoxicity” value was -21%.

`CN1CSC(=S)N(C)C1`: the Potency is 39.8 µM (active).

With `O=C(O)CCl`, the “activity change, negative = cytotoxicity” value was -5.93%.

As to `Cc1cc(Cl)ccc1O`, the “activity change, negative = cytotoxicity” value was -3.69%.

On to `O=[N+]([O-])c1c(Cl)c(Cl)c(Cl)c(Cl)c1Cl`, for which the “activity change, negative = cytotoxicity” value is -2.36%.

In the case of `O=[N+]([O-])c1ccccc1CCl`, the “activity change, negative = cytotoxicity” value was -15.2%.

As to `OCC(Cl)CCl` (stereo not given), the “activity change, negative = cytotoxicity” value was -1.72%.

As to `CCBr`, the “activity change, negative = cytotoxicity” value is -5.95%.

As for `Oc1ccc(Cl)c(Cl)c1`, the “activity change, negative = cytotoxicity” value is -2.21%.

As to `Nc1ncc([N+](=O)[O-])s1`, the “activity change, negative = cytotoxicity” value was 2.24%.

In the case of `Cc1cccc(N)c1C`, the “activity change, negative = cytotoxicity” value was -18.4%.

On to `O=C(O)c1cccc(Cl)c1`, for which the “activity change, negative = cytotoxicity” value is 1.62%.

For `Clc1ccc(C(c2ccccc2Cl)C(Cl)(Cl)Cl)cc1` (stereo not given), the “activity change, negative = cytotoxicity” value was -12.6%.

`ClCC(Br)CBr` (stereo not given): the “activity change, negative = cytotoxicity” value was 1.73%.

Take `OCCCCO`: the “activity change, negative = cytotoxicity” value was -4.86%.

Consider `CCC(Cl)[N+](=O)[O-]` (stereo not given), for which the “activity change, negative = cytotoxicity” value is -9.22%.

On to `c1ccc(N=NNc2ccccc2)cc1`, for which the “activity change, negative = cytotoxicity” value is -13.4%.

Regarding `Clc1ccc(C(Cl)(Cl)Cl)cc1Cl`, the “activity change, negative = cytotoxicity” value was -4.05%.

As to `O=Cc1ccc(Cl)cc1Cl`, the “activity change, negative = cytotoxicity” value is -6.18%.
